High-throughput results: PubChem BioAssay, National Center for Advancing Translational Sciences (NCATS)
Compounds with a hit are over-represented: about 5.3% of the library has one in this group of screens.
Tau fluor counter: counter-screen for tau fibril formation inhibitors. tau K18 P301L Alexa594 fluorescence, heparin fibrillization. Potency, µM (titrated, usually from 57.7 µM), inactives show at the highest dose activity change, negative = decrease. 280,000 tested, 0.93% active; further: potency means the concentration at half of the fitted maximal effect; nearly all actives have a fitted effect of over 55% in size
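Human tau K18 P301L (15 uM unlabeled, 0.24 uM Alexa 594-labeled) in 100 mM sodium acetate pH 7 with 20 uM heparin, 6 hr at 37 C. ThT 30 uM added, 1 hr ambient; Alexa 594 FP and total fluorescence read at 555/632 nm.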
Tau fibril FP: blocks human tau fibril formation measured by polarization; P10636; Potency, µM (highest dose often 57.7 µM), for the others: at the top dose activity, negative = inhibition, most hits filed as inhibitors; 280,000 tested, 0.39% active; AID 1468; K18 P301L tau heparin fibrillization, Alexa594 FP, 6 h; further: potency means the concentration at half of the fitted maximal effect; nearly all actives have a fitted effect of over 55% in size
Target sequence (P10636 561-689 P618L limits assumed): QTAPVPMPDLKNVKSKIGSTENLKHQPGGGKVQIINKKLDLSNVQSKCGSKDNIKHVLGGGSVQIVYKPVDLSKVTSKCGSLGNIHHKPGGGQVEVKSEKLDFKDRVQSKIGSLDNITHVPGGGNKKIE
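Human K18 P301L fragment (15 uM unlabeled plus 0.24 uM Alexa 594-labeled) in 100 mM sodium acetate pH 7 with compound, aggregation induced by 20 uM heparin for 6 hr at 37 C. ThT (30 uM) added for 1 hr, then Alexa 594 FP read.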
Sfp PPTase inh: inhibitors of Bacillus subtilis Sfp phosphopantetheinyl transferase; Potency, µM, for the others: largest response in the series, negative = inhibition, most hits filed as inhibitors; AID 1490; 310,000 tested, 3.5% active; Biochemical Sfp PPTase activity, qHTS;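 further: the enzyme is Sfp with the accession as filed and its product quenches rhodamine fluorescence; potency means the concentration at half of the fitted maximal effect; 0% = enzyme reaction without inhibitor and -100% = no enzyme wells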
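Compounds were incubated with enzyme (final 15 nM) for 15 min at room temperature before substrate addition started the reaction. Fluorescence at 525 nm excitation, 598 nm emission was recorded immediately and after 30 minutes.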
Coupling enz: counter-screen for Giardia aldolase inhibitors: coupling enzyme system; AID 2472; activity change, negative = inhibition, % at 58.2 µM, hits read low; 290,000 tested, 0.67% active; coupling enzyme system counterscreen, AmpLite Red fluorescence; in the data active means activity change below about -30%
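First, compound is pin-transferred into glyceraldehyde-3-phosphate coupling-enzyme reagent at 57.5 uM final and held 10 min at RT. Next, substrate, coupling system and AmpLite Red are added. After 20 min RT, fluorescence (525/598 nm) is read.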
Tau ThT inhib: inhibitors of human tau fibril formation, thioflavin T binding; P10636; recombinant tau K18 P301L (four-repeat tau fragment), heparin-induced fibrillization, ThT fluorescence; Potency, µM (series often up to 57.4 µM), without a hit: top-dose activity, negative = inhibition, hits mostly inhibitors; 270,000 tested, 2.1% active; AID 1460; further: potency means the concentration at half of the fitted maximal effect; nearly all actives have a fitted effect of over 55% in size
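Heparin-induced (20 uM) aggregation of recombinant human K18 P301L tau, 15 uM unlabeled with 0.24 uM labeled, pH 7 acetate buffer, 6 hr at 37 C with compound. Fibrils quantified by 30 uM ThT fluorescence after 1 hr ambient incubation.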
JMJD2E inh: blocks human JMJD2E demethylase activity; JMJD2E catalytic domain, FDH-coupled NADH fluorescence (FDH is formaldehyde dehydrogenase); 230,000 tested, 1.6% active; B2RXH2; Potency, µM (doses to about 57.1 µM), inactives show at the top dose activity change, negative = inhibition, actives largely listed as inhibitors; AID 2147; active means well fitted inhibition curve with a large enough effect, not every such curve was filed as active; inconclusive means small, poorly fitted or top-dose-only effect, or another doubt; inactive means no such curve, though single readings can be large or run the other way;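 further: potency means the concentration at half of the fitted maximal effect; 0% = wells with enzyme and -100% = buffer wells without enzyme; nearly all actives have a fitted effect of over 50% in size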
Target sequence (B2RXH2 1-337 limits assumed): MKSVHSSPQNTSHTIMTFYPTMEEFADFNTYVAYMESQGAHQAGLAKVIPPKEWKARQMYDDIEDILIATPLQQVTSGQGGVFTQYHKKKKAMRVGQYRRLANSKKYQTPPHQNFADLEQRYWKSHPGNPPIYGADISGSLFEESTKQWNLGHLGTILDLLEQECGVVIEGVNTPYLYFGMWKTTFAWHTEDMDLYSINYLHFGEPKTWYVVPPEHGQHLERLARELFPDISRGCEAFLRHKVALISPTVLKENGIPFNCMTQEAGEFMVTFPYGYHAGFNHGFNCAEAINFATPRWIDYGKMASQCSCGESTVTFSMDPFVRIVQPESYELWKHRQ
* hit, by the source's call; u = inconclusive; x = no result given; [ ] = another dose, or the depositor's remark. Unless noted, the call rests on the fitted dose curve; in most records, active means well fitted curve in the direction sought with a large enough effect; inconclusive means small, poorly fitted or top-dose-only effect, or another doubt; inactive means no such curve, though single readings can be large; an effect the other way counts as inactive or inconclusive. Unless noted, on the % scale 0 is the no-effect control and ±100 the full control effect.

SMILES | Tau fluor counter | Tau fibril FP | Sfp PPTase inh | Coupling enz | Tau ThT inhib | JMJD2E inh
COc1cc2c(cc1OC)CN(c1ncccc1[N+](=O)[O-])CC2 | x | x | u | 1.1 | x | x
Cc1cc(C)cc(NC2=C(c3ccccc3)C(=O)c3ccccc32)c1 | 7.94µM*[quencher] | 4.5% | x | x | u | x
O=C(NCc1ccccc1Cl)c1cc2ccccc2o1 | -12.6% | -9.2% | x | x | -7.7% | x
O=C(CNC(=O)c1ccccc1)N/N=C/c1cc(Br)ccc1O | -17.4% | 5.9% | 6.8% | 4.6 | u | 28.2µM*
Cc1cc(/C=C2/C(=O)N(C)C(=S)N2C)c(C)n1C1CC1 | -16.8% | -10.8% | -17.3% | -0.7 | u | -21.0%
CC(C)CC(=O)NNC(=S)Nc1ccc(S(N)(=O)=O)cc1 | -5.5% | -12.5% | 20µM* | -0.4 | -18.0% | -4.0%
COc1ccccc1NC(=O)COC(=O)/C=C/c1ccc2c(c1)OCO2 | -15.4% | u | 79.4µM* | 1.4 | -19.1% | u
Cn1c(=O)c2c(nc(NCc3ccccc3)n2C)n(C)c1=O | -1.6% | 5.2% | 6.6% | 2.0 | -6.5% | -8.1%
CC/C(O)=C(\C#N)c1nnc2n1CCCCC2 | -1.2% | 2.0% | 89.1µM* | x | -2.9% | -0.5%
Cc1cccc(OCCn2nnc3sc4c(c3c2=O)CCCC4)c1 | -21.1% | -8.3% | x | x | u | x
COCCCN=C1NN=C(c2cc(C)n(-c3ccccc3F)c2C)CS1 | -14.0% | -5.6% | u | -2.6 | u | 31.6µM*
Cn1nnc(NC(=S)NC(=O)c2cc(Cl)ccc2Cl)n1 | x | x | 50.1µM* | x | x | x
COc1ccc2c(c1O)C(=O)c1ccccc1C2=O | -5.0% | 9.8% | -0.3% | 5.9 | u | 0.5%
Cn1cccc1C(=O)N1CCC2(CC1)CN(c1ccccn1)C2 | x | x | 5.3% | -1.3 | x | x
Nc1nc(-c2ccccc2)c(N=Nc2ccccc2Cl)s1 | 4.47µM*[quencher] | u | -3.5% | 1.8 | 5.01µM* | -0.1%
O=c1c2ccccc2ncn1Cc1cccc2ccccc12 | -12.9% | -1.7% | -15.2% | 5.0 | -3.3% | 6.0%
Fc1ccc(C[n+]2csc3ccccc32)cc1 | -21.4% | u | 44.7µM* | -1.6 | u | u
Clc1cccc(CN2CCC(Cc3ccccc3)CC2)c1 | 12.6µM*[quencher] | -6.0% | u | -4.1 | 17.8µM* | u
O=C(CSc1ccccn1)N/N=C/c1ccccc1[N+](=O)[O-] | -12.1% | -0.8% | 1.8% | 1.2 | -10.0% | 1.2%
Cc1cccc(OCC(=O)NC(=S)N2CCCc3ccccc32)c1 | -22.5% | 7.2% | 79.4µM* | x | u | -3.0%
C=CC(C)(O)CC1[C@@]2(C)CCCC(C)(C)C2CC[C@]1(C)O (some centres undefined) | -12.1% | -0.2% | 17.5% | -1.1 | -7.4% | 5.1%
Oc1c(C(c2cccs2)N2CCN(c3ccccc3)CC2)ccc2cccnc12 (centres undefined) | -4.8% | 2.4% | 39.8µM* | 2.0 | u | 7.94µM*
COc1ccc(-c2cccc(C3C4C=CCCC4(C)C(=O)N3Cc3ccccc3)c2)cc1 (centres undefined) | x | x | u | 0.7 | x | x
CCCCOC(=O)c1ccc(Nc2ncnc3[nH]ncc23)cc1 | u | u | x | x | -4.4% | x
Cn1c(=O)c2c(nc(N/N=C/c3ccco3)n2C)n(C)c1=O | 12.5% | 9.0% | 17.8µM* | -4.5 | 7.8% | 2.9%
SMILES | Tau fluor counter | Tau fibril FP | Sfp PPTase inh | Coupling enz | Tau ThT inhib | JMJD2E inh
Cc1ccc(NC(=O)CCC(=O)NNC(=S)Nc2ccccc2)c(C)c1 | -4.8%[2.34 µM] | -4.3%[2.34 µM] | 10.1% | 0.0 | u | 6.3%
CC1(C)N=C(SCc2ccc(F)cc2)c2ccccc2N1 | 11.2µM*[quencher] | -4.7% | x | x | u | x
CC(=O)[C@@H]1[C@@H]2C(=O)N(C3CCCCC3)C(=O)[C@@H]2C2c3ccccc3C=CN21 (some centres undefined) | -18.2% | -14.6% | -28.5% | x | u | u
C=CCOC(/C=C/c1ccccc1)C[Si](C)(C)C (centres undefined) | x | x | -1.7% | 2.7 | x | x
CCC/C=C1/CCCOC(C(=O)NCc2ccc(C)o2)(C(F)(F)F)C1 (centres undefined) | x | x | 56.2µM* | -2.8 | x | x
CS(=O)(=O)c1ncc(Cl)c(C(=O)Nc2ccc3ccccc3c2)n1 | 5.7% | -10.0% | 12.6µM* | -1.2 | u | -2.3%
O=C(CCN1C(=O)/C(=C/c2ccco2)SC1=S)Nc1ccc(C(=O)O)c(O)c1 | x | x | 56.2µM* | 4.3 | x | x
COC(=O)CCCC[C@H]1SC[C@H]2NC(=O)N[C@]21O | -8.2% | -8.2% | 39.8µM* | -0.6 | u | -4.8%
O=C(NNc1c2ccccc2nc2ccccc12)c1ccccc1Cl | x | x | 7.4% | -0.3 | x | x
COc1ccc(Cl)cc1C(=O)N/N=C/c1ccc(N2CCOCC2)cc1 | -23.2% | 1.5% | -0.5% | -0.9 | 11.2µM* | u
CN(C)c1cccc(C(=O)Nc2cccc(F)c2)c1 | -25.1% | 0.9% | -14.4% | -7.6 | u | -1.0%
O=C(N/N=C/c1cc([N+](=O)[O-])cc([N+](=O)[O-])c1O)/C(=C\c1cccs1)NC(=O)c1ccccc1 | -9.3% | 13.1% | 12.5% | 13.9 | 12.6µM* | u
O=C(CN1CCN(S(=O)(=O)c2ccc(Cl)cc2)CC1)c1ccc(O)c(O)c1 | x | x | 56.2µM* | x | x | x
COc1ccccc1N1C(=O)C(Cl)=C(N2CCCC2)C1=O | x | x | -3.8% | 0.0 | x | x
CCc1cccc2c(/C=N/NC(=O)c3cccc(S(=O)(=O)Nc4ccccc4Cl)c3)c[nH]c12 | 11.2µM*[quencher] | -8.0% | 10.0% | -2.2 | 14.1µM* | u
Clc1ccc(N=c2ssnc2Cl)nc1 | -9.5% | -7.3% | 20.7% | 0.9 | -7.5% | -6.0%
CCCCC/C=C\C/C=C\C/C=C\CCCCCCC(=O)NCCc1ccc(O)c(O)c1 | -17.5% | 4.6% | 6.5% | 0.3 | -8.3% | 1.6%
CCN(CCO)c1nc(SC)nc2c1sc1nc(-c3ccco3)c3c(c12)CCC3 | u | u | u | 2.2 | 25.1µM* | 3.55µM*
O=C1/C(=C\c2c(NCCOCCO)nc3ccccn3c2=O)SC(=S)N1Cc1ccco1 | x | x | 39.8µM* | -1.7 | x | x
COc1cc(NC(=O)CN2c3ccccc3S(=O)(=O)c3ccccc32)cc(OC)c1 | u | -11.7% | x | x | 6.0% | x
COc1ccccc1NC(=S)NCc1ccccc1 | x | x | 11.2% | -1.4 | x | x
Cc1ccc(-c2nc(Nc3cccc(C)c3)sc2CC(=O)O)cc1 | -28.3% | 5.2% | 20µM* | -15.2 | u | u
